Data as given in PubChem BioAssay (NCATS).
Inconclusive results are not listed. Calls of active or inactive are those of the source. Calls follow the shape of the dose curve; as a rule, active = well fitted inhibition curve with a large enough effect; inconclusive = small, poorly fitted or top-dose-only effect; inactive = flat fitted curve, though single readings scatter.

What was measured:
Test in all cases: qHTS profiling for inhibitors of Plasmodium falciparum proliferation (AID 504749); also: nearly all actives have a fitted effect of over 60% in size
Details in all cases: P. falciparum in erythrocytes, SYBR Green DNA, 72 h; series mostly up to 28.7 µM
[1] = tested on: DIV17
Method in brief: (§1)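 Readout was DNA-dye fluorescence from lysed cultures, ex 485/em 535 nm. Parasitized red cells had grown 72 h with compound; data scaled between 0.29 uM artemisinin and DMSO wells and corrected using vehicle-only plates.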

[2] = tested on: DIV30
Method in brief: as §1

[3] = tested on: Dd2
Method in brief: as §1

[4] = tested on: ECU
Method in brief: as §1

[5] = tested on: FAB9
Method in brief: as §1

[6] = tested on: GB4
Method in brief: as §1

[7] = tested on: HB3
Method in brief: as §1

[8] = tested on: ICS
Method in brief: as §1

[9] = tested on: JCK
Method in brief: as §1

[10] = tested on: N140
Method in brief: as §1

Measured: Potency

O=C(Cn1ccnc1[N+](=O)[O-])NCCO
inactive: [1] | [2] | [3] | [4] | [5] | [6] | [7] | [8] | [9] | [10]

CCOC(=O)[C@H](CCc1ccccc1)N[C@@H](C)C(=O)N1CCC[C@H]1C(=O)O
inactive: [1] | [2] | [3] | [4] | [5] | [6] | [7] | [8] | [9] | [10]

CCCCCCCCCCCCCCCCC(C(=O)O)C(O)(CC(=O)O)C(=O)O (stereo not given)
inactive: [1] | [2] | [3] | [4] | [5] | [6] | [7] | [8] | [9] | [10]

Cc1onc(-c2ccccc2)c1-c1ccc(S(N)(=O)=O)cc1
inactive: [1] | [2] | [3] | [4] | [5] | [6] | [7] | [8] | [9] | [10]

O=S1(=O)OC(c2ccc(O)cc2)(c2ccc(O)cc2)c2ccccc21
inactive: [1] | [2] | [3] | [4] | [5] | [6] | [7] | [8] | [9] | [10]

O=C(CN1CCNCC1)NC1CCCCC1
inactive: [1] | [2] | [3] | [4] | [5] | [6] | [7] | [8] | [9] | [10]

O=C(O)CNC(=O)c1ccccc1I
inactive: [1] | [2] | [3] | [4] | [5] | [6] | [7] | [8] | [9] | [10]

CCN(CC)S(=O)(=O)c1ccc(C(=O)O)cc1
inactive: [1] | [2] | [3] | [4] | [5] | [6] | [7] | [8] | [9] | [10]

COc1ccc2cc(CCC(C)=O)ccc2c1
inactive: [1] | [2] | [3] | [4] | [5] | [6] | [7] | [8] | [9] | [10]

CC(O)CCCCn1c(=O)c2c(ncn2C)n(C)c1=O (stereo not given)
inactive: [1] | [2] | [3] | [4] | [5] | [6] | [7] | [8] | [9] | [10]

Cc1ccsc1C(=CCCN1CCC[C@@H](C(=O)O)C1)c1sccc1C
inactive: [1] | [2] | [3] | [4] | [5] | [6] | [7] | [8] | [9] | [10]

Cc1cc(C)nc(NS(=O)(=O)c2ccc(N)cc2)n1
inactive: [1] | [2] | [3] | [4] | [5] | [6] | [7] | [8] | [9] | [10]

O=C(CCBr)N1CCN(C(=O)CCBr)CC1
inactive: [1] | [2] | [3] | [4] | [5] | [6] | [7] | [8] | [9] | [10]

O=C(O)c1ccc(OCCCOc2ccc(C(=O)O)cc2)cc1
inactive: [1] | [2] | [3] | [4] | [5] | [6] | [7] | [8] | [9] | [10]

COC(=O)c1cccnc1
inactive: [1] | [2] | [3] | [4] | [5] | [6] | [7] | [8] | [9] | [10]

COc1nccnc1NS(=O)(=O)c1ccc(N)cc1
inactive: [1] | [2] | [3] | [4] | [5] | [6] | [7] | [8] | [9] | [10]

C[C@@H](N)C(=O)O
inactive: [1] | [2] | [3] | [4] | [5] | [6] | [7] | [8] | [9] | [10]

Cc1ncc(CO)c(CN)c1O
inactive: [1] | [2] | [3] | [4] | [5] | [6] | [7] | [8] | [9] | [10]

O=C(O)c1ccc[n+]([O-])c1
inactive: [1] | [2] | [3] | [4] | [5] | [6] | [7] | [8] | [9] | [10]

CC(=O)Nc1ccc(C(=O)O)cc1
inactive: [1] | [2] | [3] | [4] | [5] | [6] | [7] | [8] | [9] | [10]

CN/C(=C\[N+](=O)[O-])NCCSCc1csc(CN(C)C)n1
inactive: [1] | [2] | [3] | [4] | [5] | [6] | [7] | [8] | [9] | [10]

OCC(O)CS (stereo not given)
inactive: [1] | [2] | [3] | [4] | [5] | [6] | [7] | [8] | [9] | [10]

O=C(O)COC(=O)Cc1ccccc1Nc1c(Cl)cccc1Cl
inactive: [1] | [2] | [3] | [4] | [5] | [6] | [7] | [8] | [9] | [10]

Cc1ccc(C(C)C)c(O)c1
inactive: [1] | [2] | [3] | [4] | [5] | [6] | [7] | [8] | [9] | [10]

CN1C(C)(C)CCCC1(C)C
inactive: [1] | [2] | [3] | [4] | [5] | [6] | [7] | [8] | [9] | [10]

Cc1cccc(Nc2ccccc2C(=O)O)c1C
inactive: [1] | [2] | [3] | [4] | [5] | [6] | [7] | [8] | [9] | [10]

CCc1cccc(CC)c1NC(=O)CN(CC(=O)O)CC(=O)O
inactive: [1] | [2] | [3] | [4] | [5] | [6] | [7] | [8] | [9] | [10]

COc1ccccc1OC(=O)Oc1ccccc1OC
inactive: [1] | [2] | [3] | [4] | [5] | [6] | [7] | [8] | [9] | [10]

NS(=O)(=O)c1ccc(NC(=O)CCC(=O)O)cc1
inactive: [1] | [2] | [3] | [4] | [5] | [6] | [7] | [8] | [9] | [10]

Cc1c(C)c2c(c(C)c1OC(=O)c1cccnc1)CC[C@@](C)(CCC[C@H](C)CCC[C@H](C)CCCC(C)C)O2
inactive: [1] | [2] | [3] | [4] | [5] | [6] | [7] | [8] | [9] | [10]

NS(=O)(=O)c1cc(-c2nn[nH]n2)c(NCc2cccs2)cc1Cl
inactive: [1] | [2] | [3] | [4] | [5] | [6] | [7] | [8] | [9] | [10]

CC(CSC(=O)c1ccccc1)C(=O)N1C[C@@H](Sc2ccccc2)C[C@H]1C(=O)O (stereo not given in full)
inactive: [1] | [2] | [3] | [4] | [5] | [6] | [7] | [8] | [9] | [10]

Cc1c(C(=O)NCCO)[n+](=O)c2ccccc2n1[O-]
inactive: [1] | [2] | [3] | [4] | [5] | [6] | [7] | [8] | [9] | [10]

c1ccc2[nH]ccc2c1
inactive: [1] | [2] | [3] | [4] | [5] | [6] | [7] | [8] | [9] | [10]

COc1ccc(NS(=O)(=O)c2ccc(N)cc2)nn1
inactive: [1] | [2] | [3] | [4] | [5] | [6] | [7] | [8] | [9] | [10]

NS(=O)(=O)c1cc2c(cc1C(F)(F)F)NCNS2(=O)=O
inactive: [1] | [2] | [3] | [4] | [5] | [6] | [7] | [8] | [9] | [10]

COc1ccc(C(=O)N2CCN(CC(=O)N3CCOCC3)CC2)cc1
inactive: [1] | [2] | [3] | [4] | [5] | [6] | [7] | [8] | [9] | [10]

NCC1CCC(C(=O)Oc2ccc(CCC(=O)O)cc2)CC1 (stereo not given)
inactive: [1] | [2] | [3] | [4] | [5] | [6] | [7] | [8] | [9] | [10]

CCc1nnc(NS(=O)(=O)c2ccc(N)cc2)s1
inactive: [1] | [2] | [3] | [4] | [5] | [6] | [7] | [8] | [9] | [10]

OC[C@@H](O)[C@@H](O)[C@H](O)[C@H](O)CO
inactive: [1] | [2] | [3] | [4] | [5] | [6] | [7] | [8] | [9] | [10]

Cc1c(Cn2ccnc2)c2ccccc2n1CCC(=O)O
inactive: [1] | [2] | [3] | [4] | [5] | [6] | [7] | [8] | [9] | [10]

CC(C)CCCC(C)CCCC(C)CCCCC(C)CCCC(C)CCCC(C)C (stereo not given)
inactive: [1] | [2] | [3] | [4] | [5] | [6] | [7] | [8] | [9] | [10]

CC(=O)Oc1cccc(C)c1
inactive: [1] | [2] | [3] | [4] | [5] | [6] | [7] | [8] | [9] | [10]

CC(C)C[C@@H](N)C(=O)O
inactive: [1] | [2] | [3] | [4] | [5] | [6] | [7] | [8] | [9] | [10]

CC(N)CCCC(C)(C)O (stereo not given)
inactive: [1] | [2] | [3] | [4] | [5] | [6] | [7] | [8] | [9] | [10]

CC(C)=CCC/C(C)=C/CO
inactive: [1] | [2] | [3] | [4] | [5] | [6] | [7] | [8] | [9] | [10]

CCN(CC)CCc1nc(-c2ccccc2)no1
inactive: [1] | [2] | [3] | [4] | [5] | [6] | [7] | [8] | [9] | [10]

O=c1[nH]cnc2nc[nH]c12
inactive: [1] | [2] | [3] | [4] | [5] | [6] | [7] | [8] | [9] | [10]

CC1CCc2cc(F)cc3c(=O)c(C(=O)O)cn1c23 (stereo not given)
inactive: [1] | [2] | [3] | [4] | [5] | [6] | [7] | [8] | [9] | [10]
